aSyn UTR act: Activators working through SNCA 5'UTR binding (MLPCN) | alpha-synuclein 5'UTR reporter, activators screen | activity score, % (tested at 7.5 µM), hits read low | hit rate 7.1% among 300,000; in the data active = activity score below about -60%
Large screens that a line does not name were inactive. Only a sample is shown.

CCCCNc1c(-c2cccc(-c3cc(C(C)=O)cs3)c2)nc2ccc(C)cn12	aSyn UTR act -71.1
O=C(Nc1ccc(-c2nc3ccc(NC(=O)c4cccs4)cc3[nH]2)cc1)c1cccs1	none
O=c1[nH]c(-c2ccccc2)nc2sc(-c3ccccc3)cc12	aSyn UTR act -235.3
C=CCOC(=O)c1sc(NC(=O)c2ccco2)nc1C	aSyn UTR act -167
Cc1cccc(NC(=O)Cn2c(/C=C/c3ccccc3)nc3ccccc32)c1	aSyn UTR act -123.3
O=C(Nc1ccc2c(c1)oc1ccccc12)c1ccc2c(c1)OCO2	aSyn UTR act -233
COC(=O)c1ccc(NC(=O)c2cccc(Cl)c2)o1	aSyn UTR act -86
Cc1ccc(OC/C(=N\O)C(C)(C)C)c([N+](=O)[O-])c1	aSyn UTR act -77
Cc1c(C(=O)Nc2nc3ccccc3[nH]2)oc2ccc(Br)cc12	aSyn UTR act -158
COC(=O)c1ccc(OCCOc2ccccc2)cc1	aSyn UTR act -131
CCS(=O)(=O)N1Cc2ccccc2CC1C(=O)Nc1ccc(F)c(F)c1F (stereo not drawn)	aSyn UTR act -62
COc1ccc(Cn2c(-c3ccco3)nc3oc4cc(OC)ccc4c(=O)c3c2=O)cc1	aSyn UTR act -92
COc1cc2c(cc1OC)CN(c1ccc(F)cc1[N+](=O)[O-])CC2	aSyn UTR act -79.0
Cc1ccc(C)c(N(CC(=O)Nc2ccc(-c3nc4ccc(C)cc4s3)cc2)S(C)(=O)=O)c1	aSyn UTR act -80.0
O=c1cc(-c2ccc(O)c(O)c2)oc2cc(O)cc(O)c12	aSyn UTR act -206.6
COc1cccc(/C(N)=N/OC(=O)Cc2ccccc2[N+](=O)[O-])c1	aSyn UTR act -77.1
CNC(=O)/C(C#N)=C/c1ccc(OCCOc2ccccc2)cc1	aSyn UTR act -66.3
O=C(Nc1ccc(-c2nc3ccccc3s2)c(OC(=O)c2ccccc2)c1)c1ccccc1	aSyn UTR act -175.0
COc1ccc(NC(=O)c2cc(F)c(F)cc2Cl)cc1Cl	aSyn UTR act -93
CC1CCC2(CC1)Nc1ccccc1C(=O)N2c1ccccc1 (stereo not drawn)	aSyn UTR act -104.7
Cc1cccc(-n2nnc(C(=O)Nc3ccc(F)cc3)c2N)c1	aSyn UTR act -195.7
Cc1cc2nc(-c3ccc[nH]c3=O)[nH]c2cc1C	none
Cc1ccc(O)c(C(=O)/C=C/c2ccc3c(c2)OCCCO3)c1	aSyn UTR act -188
Cc1nn(-c2ccccc2)c(N)c1N=Nc1ccc(Cl)cc1	aSyn UTR act -175
CCC(=O)Nc1ccc(C(=O)OCc2ccccc2Cl)cc1	aSyn UTR act -167.9
O=C(N/N=C\c1cccc(OC(=O)c2ccco2)c1)c1ccc2c(c1)OCO2	aSyn UTR act -64.7
CCOc1nc(NCc2ccco2)nc(Nc2ccccc2F)n1	aSyn UTR act -108
Cc1nc2ccc(NC(=O)c3cncc(Br)c3)cc2s1	aSyn UTR act -87.1
Cc1ccc(NC(=O)Nc2ncccc2C)cc1	aSyn UTR act -163
COc1ccc(-c2cn3cc(C(=O)NN)ccc3n2)cc1	aSyn UTR act -92
Cc1cc(=O)oc2cc(NC(=O)c3cc4ccccc4o3)ccc12	aSyn UTR act -94
Cc1ccc2c(Cl)c(C(=O)N/N=C/c3cccn3C)sc2c1	aSyn UTR act -135
c1cncc(-c2nc(-c3ccc4c(c3)OCCO4)cs2)c1	aSyn UTR act -94
CS(=O)(=O)c1cnc2c(-c3ccc(F)cc3)cnn2c1N	aSyn UTR act -106
CCCC(=O)Nc1ccc2c(c1)Cc1ccccc1-2	aSyn UTR act -138.1
COc1ccc(C(=O)Nc2ccccc2C(=O)Nc2ccccc2C(=O)O)cc1	aSyn UTR act -98.2
N=c1scc(-c2ccccc2)n1/N=C/c1ccco1	aSyn UTR act -220
CC(Oc1ccc2c(c1)c1ccnc3c4ccccc4c(=O)n2c13)C(=O)NCCN1CCOCC1 (stereo not drawn)	aSyn UTR act -76.0
Cc1nnc(CN(C)C(=O)c2cc(COc3ccc(F)cc3Cl)on2)o1	aSyn UTR act -99.6
Cc1cc(C)n(-c2ccc(C(=O)NC3=NCCS3)cc2)n1	aSyn UTR act -110.3
O=C(/C=C\c1ccccc1)Nc1ccc(NC(=O)c2ccco2)cc1	aSyn UTR act -67
O=C(Nc1nccs1)c1cccc(NC(=O)C(F)(F)F)c1	aSyn UTR act -85.7
c1ccc2nc(-c3nccs3)ccc2c1	aSyn UTR act -126.1
CCCOC(=O)c1ccc(NC(=O)C2CCCO2)cc1 (stereo not drawn)	aSyn UTR act -110
O=C(Nc1c(F)cc(F)cc1Br)c1cc(-c2ccc(O)cc2)on1	aSyn UTR act -101
CN(C(=O)c1ccc2c(c1)OCO2)C1CCCCC1	aSyn UTR act -82
CC(=O)Nc1c(O)nc(SCC(=O)Nc2ccc(C(C)=O)cc2)[nH]c1=O	aSyn UTR act -157
Cc1ccc(-n2c(C)nn(CCOc3ccccc3)c2=O)cc1	aSyn UTR act -104
c1ccc(-c2ccc(SCc3cccnc3)nn2)nc1	aSyn UTR act -75
Cc1ccccc1-c1nc2ccccc2[nH]1	aSyn UTR act -134.2
O=C(Nc1cccc(Cl)c1)Nc1nccs1	aSyn UTR act -159
CC(=O)Nc1ccc(N=Cc2ccc(OCc3ccccc3)cc2)cc1	aSyn UTR act -129.5
O=C(c1cc(-c2ccc(Cl)c(Cl)c2)on1)N1CCCCC1	aSyn UTR act -193
O=C1CN(c2ccccc2)C(=S)N1C(=O)c1ccccc1	aSyn UTR act -153.6
O/C(=C\c1nc2ccccc2nc1/C=C(\O)c1ccccc1)c1ccccc1	aSyn UTR act -72.7
COc1cc(/C=C/c2ccc(O)cc2)cc(OC)c1	aSyn UTR act -156
O=C(c1ccco1)N1CCN(Cc2c(F)cccc2Cl)CC1	aSyn UTR act -74.8
c1ccc(-c2csc(-c3cccnc3)n2)cc1	aSyn UTR act -77.5
CCOc1ccc(N/C(C)=C/C(=O)c2ccc3c(c2)OCCO3)cc1	aSyn UTR act -204
O=C(Nc1ccc2c(c1)OCO2)c1cc(-c2ccccc2Cl)on1	aSyn UTR act -143
O=C(NC1CCCC1)c1cc(-c2ccc(Cl)cc2)on1	aSyn UTR act -234
COc1ccc(/C=C/C(=O)Nc2ccccc2C)cc1S(=O)(=O)N1CCOCC1	aSyn UTR act -87
NC(N)=N/N=C/c1ccc(OCc2ccccc2)cc1	aSyn UTR act -69.5
CCOc1ccc(NC(=O)c2cnc3scc(C)n3c2=O)cc1	aSyn UTR act -104
COc1ccc(C2=NN(CN3C(=O)C(=O)c4ccccc43)C(c3cccc([N+](=O)[O-])c3)C2)cc1 (stereo not drawn)	aSyn UTR act -70
O=C(Nc1ccc(N2CCCC2)cc1)c1cccc(F)c1	aSyn UTR act -202.7
Cn1c2ccc(CC(=O)O)cc2c2cc(CC(=O)O)ccc21	aSyn UTR act -64.7
Oc1ccccc1-c1csc(-c2ccccc2)n1	aSyn UTR act -122
O=C(Nc1ccccn1)c1sc2cc([N+](=O)[O-])ccc2c1Cl	aSyn UTR act -160.9
O=c1c2ccccc2c(C=Nc2ccc(O)cc2)c(O)n1Cc1ccccc1	aSyn UTR act -110.7
COc1ccc2c(c1)C(C)=CC(C)(C)N2S(=O)(=O)c1ccc(NC(C)=O)cc1	none
Nc1ccc(-c2nnn(Cc3ccccc3F)n2)cc1	aSyn UTR act -70.7
CCOc1ccc(NC(=O)n2ncc3c(C)cccc32)cc1	aSyn UTR act -179
Cn1c(N)c(C(=O)Nc2cccc(Cl)c2)c(=O)n(C)c1=O	aSyn UTR act -76
Cn1ncc([N+](=O)[O-])c1C(=O)Nc1ccc(-c2nc3ccccc3[nH]2)cc1	aSyn UTR act -159
CCN1CCN(Cc2ccc(NC(=O)c3ccc(C)c(NC(=O)N4CCNC4=O)c3)cc2C(F)(F)F)CC1	none
COC(=O)Cc1ccc(NC(=O)c2ccc(C(C)(C)C)cc2)cc1	none
Cn1cccc1C(=O)N/N=C/c1c(Cl)cccc1Cl	aSyn UTR act -100
COC(=O)c1ccc(COc2ccc(C(C)(C)C)cc2)o1	aSyn UTR act -167
O=C(N/N=C/c1sc2ccccc2c1O)c1ccccc1	none
O=C(Nc1ccc(-n2cc(Br)cn2)cc1)c1ccncc1	aSyn UTR act -68
CCOC(=O)c1ccc(NC(=S)Nc2cccc(N)n2)cc1	aSyn UTR act -147
CCC(=O)Nc1cccc(NC(=S)NC(=O)c2ccccc2Cl)c1	aSyn UTR act -82
CN(C)CCCN(C(=O)CCc1ccccc1)c1nc2ccc(F)cc2s1	aSyn UTR act -70
O=c1cc(-c2ccc3c(c2)OCCO3)oc2ccc(Cl)cc12	aSyn UTR act -149.4

High-throughput results (PubChem BioAssay)
